# Reference: PubChem BioAssay AID1159580 (chemical genetic matrix, 2015)
# Hit rate of the full screen: of about 5,500 compounds, about 2,000 (36%) were called active. Roughly 18% stayed inconclusive and do not appear here. The list shows a part of the results. A number with no mark means an inactive call. Rule as the data show it: active = normalized growth mostly below about 0.91 (no sharp cut-off); inconclusive = no clear call, values can overlap the other calls; inactive = mostly above about 0.92.
# Assay: chemical genetic growth profiling, strain panel (AID 1159580);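 also: tested at 20 µM; growth read once vehicle control cultures reached saturation at 30 °C; 1 = growth at the plate median or of vehicle wells; lower values mean less growth of the strain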
# Details: growth OD
# [1] = S. cerevisiae deletion strains, locus YAL013W, strain DEP1, hits give low values
# [2] = S. cerevisiae deletion strains, locus YBR229C, strain ROT2, hits give low values
# [3] = S. cerevisiae deletion strains, locus YCL061C, strain MRC1, hits give low values
# [4] = S. cerevisiae deletion strains, locus YDL101C, strain DUN1, hits give low values
# [5] = S. cerevisiae deletion strains, locus YDL134C, strain PPH21, hits give low values
# [6] = S. cerevisiae deletion strains, locus YDR150W, strain NUM1, hits give low values
# [7] = S. cerevisiae deletion strains, locus YEL061C, strain CIN8, hits give low values
# [8] = S. cerevisiae deletion strains, locus YGR078C, strain PAC10, hits give low values
# [9] = S. cerevisiae deletion strains, locus YHR030C, strain SLT2, hits give low values
# [10] = S. cerevisiae deletion strains, locus YHR087W, strain rtc3, hits give low values
# [11] = S. cerevisiae deletion strains, locus YJR043C, strain POL32, hits give low values
# [12] = S. cerevisiae deletion strains, locus YJR075W, strain HOC1, hits give low values
# [13] = S. cerevisiae deletion strains, locus YLR039C, strain RIC1, hits give low values
# [14] = S. cerevisiae deletion strains, locus YLR058C, strain SHM2 (second series), hits give low values
# [15] = S. cerevisiae deletion strains, locus YLR085C, strain ARP6, hits give low values
# [16] = S. cerevisiae deletion strains, locus YLR262C, strain YPT6, hits give low values
# [17] = S. cerevisiae deletion strains, locus YML094W, strain GIM5, hits give low values
# [18] = S. cerevisiae deletion strains, locus YMR219W, strain ESC1, hits give low values
# [19] = S. cerevisiae deletion strains, locus YMR263W, strain SAP30, hits give low values
# [20] = S. cerevisiae deletion strains, locus YNL153C, strain GIM3, hits give low values
# [21] = S. cerevisiae deletion strains, locus YNL298W, strain CLA4 (second series), hits give low values
# [22] = S. cerevisiae deletion strains, locus YNL322C, strain KRE1, hits give low values
# [23] = S. cerevisiae deletion strains, locus YNR030W, strain Alg12, hits give low values
# [24] = S. cerevisiae deletion strains, locus YOL006C, strain TOP1, hits give low values
# [25] = S. cerevisiae deletion strains, locus YPL055C, strain LGE1, hits give low values
# [26] = S. cerevisiae deletion strains, locus YPL241C, strain CIN2, hits give low values
# [27] = S. cerevisiae deletion strains, locus YPR135W, strain CTF4, hits give low values
structure (smiles),measurement,setting,value
Cn1c(SCc2ccccc2)nnc1-c1ccc2ncccc2c1,normalized growth,[1],1
same,normalized growth,[2],0.997
same,normalized growth,[3],1.01
same,normalized growth,[4],0.986
same,normalized growth,[5],1.01
same,normalized growth,[6],0.902
same,normalized growth,[7],0.987
same,normalized growth,[8],1
same,normalized growth,[9],1.18
same,normalized growth,[10],0.999
same,normalized growth,[11],0.997
same,normalized growth,[12],0.991
same,normalized growth,"S. cerevisiae deletion strains, locus YKL190W, strain CNB1, hits give low values",0.994
same,normalized growth,[13],1.1
same,normalized growth,[14],0.997
same,normalized growth,[15],1.05
same,normalized growth,[16],1.1
same,normalized growth,[17],1.01
same,normalized growth,[18],0.999
same,normalized growth,[19],0.989
same,normalized growth,"S. cerevisiae deletion strains, locus YMR307W, strain GAS1, hits give low values",1.41 [resistant] (active)
same,normalized growth,[20],0.997
same,normalized growth,[21],1.07
same,normalized growth,[22],0.992
same,normalized growth,[23],1.02
same,normalized growth,[24],1.01
same,normalized growth,[25],0.99
same,normalized growth,[26],1.02
same,normalized growth,[27],1.08
Cn1c(SCC(=O)N2CCOCC2)nnc1-c1ccc2ncccc2c1,normalized growth,[1],0.996
same,normalized growth,[2],1.01
same,normalized growth,[3],1.02
same,normalized growth,[4],1.03
same,normalized growth,[5],0.963
same,normalized growth,[6],0.929
same,normalized growth,[7],1.03
same,normalized growth,[8],1.02
same,normalized growth,[9],1.08
same,normalized growth,[10],1.01
same,normalized growth,[11],1.01
same,normalized growth,[12],1.03
same,normalized growth,[13],0.971
same,normalized growth,[14],0.995
same,normalized growth,[15],1.1
same,normalized growth,[16],0.942
same,normalized growth,[17],1.06
same,normalized growth,[18],1
same,normalized growth,[19],1
same,normalized growth,[20],1
same,normalized growth,[21],1.03
same,normalized growth,[22],0.992
same,normalized growth,[23],1.03
same,normalized growth,[24],1.03
same,normalized growth,[25],1.04
same,normalized growth,[26],1.05
same,normalized growth,[27],1.03
same,normalized growth,"S. cerevisiae strains, strain wild type, hits give low values",0.984
O=C(NNc1cc(C(F)(F)F)cc(C(F)(F)F)c1)c1cnc2n(c1=O)CCS2,normalized growth,"S. cerevisiae deletion strains, locus YAR019C, strain CDC15, hits give low values",0.985
same,normalized growth,"S. cerevisiae deletion strains, locus YBL105C, strain PKC1, hits give low values",0.987
same,normalized growth,"S. cerevisiae deletion strains, locus YBR135W, strain CKS1, hits give low values",0.99
same,normalized growth,"S. cerevisiae deletion strains, locus YBR136W, strain MEC1, hits give low values",0.983
same,normalized growth,"S. cerevisiae deletion strains, locus YBR160W, strain CDC28, hits give low values",0.99
same,normalized growth,"S. cerevisiae deletion strains, locus YDL017W, strain CDC7, hits give low values",0.986
same,normalized growth,"S. cerevisiae deletion strains, locus YDL028C, strain MPS1, hits give low values",0.991
same,normalized growth,[4],0.983
same,normalized growth,"S. cerevisiae deletion strains, locus YDL108W, strain KIN28, hits give low values",1
same,normalized growth,"S. cerevisiae deletion strains, locus YDL132W, strain cdc53, hits give low values",0.998
same,normalized growth,"S. cerevisiae deletion strains, locus YDL214C, strain PRR2, hits give low values",0.992
same,normalized growth,"S. cerevisiae deletion strains, locus YDR052C, strain DBF4, hits give low values",0.991
same,normalized growth,"S. cerevisiae deletion strains, locus YDR054C, strain cdc34, hits give low values",0.993
same,normalized growth,"S. cerevisiae deletion strains, locus YDR226W, strain ADK1, hits give low values",0.987
same,normalized growth,"S. cerevisiae deletion strains, locus YDR477W, strain SNF1, hits give low values",0.994
same,normalized growth,"S. cerevisiae deletion strains, locus YER123W, strain YCK3, hits give low values",0.936
same,normalized growth,"S. cerevisiae deletion strains, locus YER133W, strain GLC7, hits give low values",0.977
same,normalized growth,"S. cerevisiae deletion strains, locus YFL009W, strain cdc4, hits give low values",0.987
same,normalized growth,"S. cerevisiae deletion strains, locus YFL029C, strain CAK1, hits give low values",1
same,normalized growth,"S. cerevisiae deletion strains, locus YFR003C, strain YPI1, hits give low values",0.999
same,normalized growth,"S. cerevisiae deletion strains, locus YFR019W, strain FAB1, hits give low values",0.982
same,normalized growth,"S. cerevisiae deletion strains, locus YFR028C, strain CDC14, hits give low values",0.983
same,normalized growth,"S. cerevisiae deletion strains, locus YGR040W, strain KSS1, hits give low values",1
same,normalized growth,"S. cerevisiae deletion strains, locus YGR052W, strain FMP48, hits give low values",1.03
same,normalized growth,"S. cerevisiae deletion strains, locus YGR092W, strain DBF2, hits give low values",0.961
same,normalized growth,[9],0.939
same,normalized growth,"S. cerevisiae deletion strains, locus YHR079C, strain IRE1, hits give low values",0.972
same,normalized growth,"S. cerevisiae deletion strains, locus YHR082C, strain KSP1, hits give low values",1.01
same,normalized growth,"S. cerevisiae deletion strains, locus YHR205W, strain SCH9, hits give low values",0.938
same,normalized growth,"S. cerevisiae deletion strains, locus YIL147C, strain SLN1, hits give low values",0.988
same,normalized growth,"S. cerevisiae deletion strains, locus YJL095W, strain BCK1, hits give low values",0.98
same,normalized growth,"S. cerevisiae deletion strains, locus YJL128C, strain PBS2, hits give low values",1.02
same,normalized growth,"S. cerevisiae deletion strains, locus YJL157C, strain FAR1, hits give low values",0.996
same,normalized growth,"S. cerevisiae deletion strains, locus YJR016C, strain ILV3, hits give low values",0.99
same,normalized growth,"S. cerevisiae deletion strains, locus YJR066W, strain TOR1 (second series), hits give low values",0.995
same,normalized growth,"S. cerevisiae deletion strains, locus YJR066W, strain TOR1, hits give low values",0.974
same,normalized growth,"S. cerevisiae deletion strains, locus YKL048C, strain ELM1, hits give low values",0.971
same,normalized growth,"S. cerevisiae deletion strains, locus YKL067W, strain YNK1, hits give low values",0.995
same,normalized growth,"S. cerevisiae deletion strains, locus YKL101W, strain HSL1, hits give low values",1.01
same,normalized growth,"S. cerevisiae deletion strains, locus YKL193C, strain SDS22, hits give low values",0.986
same,normalized growth,"S. cerevisiae deletion strains, locus YKL203C, strain TOR2, hits give low values",1.03
same,normalized growth,"S. cerevisiae deletion strains, locus YLR113W, strain HOG1, hits give low values",0.883
same,normalized growth,"S. cerevisiae deletion strains, locus YLR133W, strain CKI1, hits give low values",1.01
same,normalized growth,"S. cerevisiae deletion strains, locus YLR403W, strain SFP1, hits give low values",0.99
same,normalized growth,"S. cerevisiae deletion strains, locus YML070W, strain DAK1, hits give low values",0.973
same,normalized growth,"S. cerevisiae deletion strains, locus YMR001C, strain CDC5, hits give low values",0.995
same,normalized growth,"S. cerevisiae deletion strains, locus YMR205C, strain PFK2 (second series), hits give low values",1.01
same,normalized growth,"S. cerevisiae deletion strains, locus YMR277W, strain FCP1, hits give low values",0.992
same,normalized growth,"S. cerevisiae deletion strains, locus YNL006W, strain LST8, hits give low values",1
same,normalized growth,"S. cerevisiae deletion strains, locus YNL020C, strain ARK1, hits give low values",1
same,normalized growth,"S. cerevisiae deletion strains, locus YNL161W, strain CBK1, hits give low values",0.98
same,normalized growth,"S. cerevisiae deletion strains, locus YNL183C, strain NPR1, hits give low values",0.962
same,normalized growth,"S. cerevisiae deletion strains, locus YNL207W, strain RIO2, hits give low values",0.996
same,normalized growth,"S. cerevisiae deletion strains, locus YNL222W, strain SSU72, hits give low values",0.988
same,normalized growth,"S. cerevisiae deletion strains, locus YNL307C, strain MCK1 (second series), hits give low values",0.935
same,normalized growth,"S. cerevisiae deletion strains, locus YOL078W, strain AVO1, hits give low values",0.992
same,normalized growth,"S. cerevisiae deletion strains, locus YOL136C, strain PFK27, hits give low values",0.971
same,normalized growth,"S. cerevisiae deletion strains, locus YOR061W, strain CKA2, hits give low values",1.02
same,normalized growth,"S. cerevisiae deletion strains, locus YOR119C, strain RIO1, hits give low values",0.983
same,normalized growth,"S. cerevisiae deletion strains, locus YOR231W, strain MKK1, hits give low values",0.979
same,normalized growth,"S. cerevisiae deletion strains, locus YOR329C, strain SCD5, hits give low values",0.983
same,normalized growth,"S. cerevisiae deletion strains, locus YPL031C, strain PHO85, hits give low values",0.983
same,normalized growth,"S. cerevisiae deletion strains, locus YPL153C, strain RAD53, hits give low values",0.986
same,normalized growth,"S. cerevisiae deletion strains, locus YPL204W, strain HRR25, hits give low values",0.982
same,normalized growth,"S. cerevisiae deletion strains, locus YPL209C, strain IPL1, hits give low values",0.984
same,normalized growth,"S. cerevisiae deletion strains, locus YPL256C, strain CLN2, hits give low values",0.936
same,normalized growth,"S. cerevisiae deletion strains, locus YPR025C, strain CCL1, hits give low values",0.972
same,normalized growth,"S. cerevisiae deletion strains, locus YPR106W, strain ISR1, hits give low values",0.995
same,normalized growth,"S. cerevisiae deletion strains, locus YPR111W, strain DBF20, hits give low values",0.997
same,normalized growth,"S. cerevisiae deletion strains, strain NNK1, hits give low values",0.988
same,normalized growth,"S. cerevisiae deletion strains, strain TSCII, hits give low values",0.987
